An excerpt weighted towards active compounds, which were near 21% of everything screened.
CYP2C19 act = human CYP2C19 activators, primary screen, biochemical, luminescence | recombinant CYP2C19, luciferin-H EGE luminescence; stronger effect = higher value; 0 = fully inhibited enzyme, 1 = untreated enzyme | 96,000 tested, under 10 active | activation factor at 5 µM | AID 1025, 2008;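 active = activation factor of at least 2 at 5 µM in the primary screen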;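 note: 0 = wells with 2.5 mM tranylcypromine and 1 = vehicle-only wells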
CYP2C9 inh = blockers of cytochrome P450 2C9 activity – biochemical, luminescence, ADME assay, primary screen; AID 777, 2007; CYP2C9 Supersomes, luciferin-H conversion; P11712; 20% of 96,000 active; inhibition, % at 5 µM;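 active = blocking of liver enzyme CYP2C9 beyond about 50% at 5 µM, limit read from the data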
Target sequence (P11712 whole entry, looked up): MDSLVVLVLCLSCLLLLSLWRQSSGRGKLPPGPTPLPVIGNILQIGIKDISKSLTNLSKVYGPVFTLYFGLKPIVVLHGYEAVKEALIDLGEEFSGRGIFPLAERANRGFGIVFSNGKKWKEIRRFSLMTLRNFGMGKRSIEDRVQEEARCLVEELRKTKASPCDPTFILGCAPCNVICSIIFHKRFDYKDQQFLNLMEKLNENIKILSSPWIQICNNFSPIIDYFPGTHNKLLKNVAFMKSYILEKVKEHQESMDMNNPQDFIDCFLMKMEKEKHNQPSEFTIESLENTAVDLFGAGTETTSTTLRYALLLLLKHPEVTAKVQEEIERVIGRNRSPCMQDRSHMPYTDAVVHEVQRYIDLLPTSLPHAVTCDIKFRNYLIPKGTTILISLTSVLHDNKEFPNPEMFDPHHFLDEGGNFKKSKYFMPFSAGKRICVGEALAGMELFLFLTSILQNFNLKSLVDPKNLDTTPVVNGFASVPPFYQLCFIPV
MRP reversal = reversal of MRP1-mediated doxorubicin resistance, primary screen, H69AR cells, doxorubicin co-treatment; H69AR cells + 2 uM doxorubicin, CellTiter-Glo, 72 h; differential viability (reversal), % at 10 µM; 0.04% of 85,000 active; AID 602, 2007;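 active = viability drop by adding the cancer drug above about 55%, with treated viability meeting a 40% cutoff, limit read from the data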;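 note: viability without doxorubicin minus viability with 2 µM doxorubicin for each compound; larger differential means the compound sensitizes cells more to doxorubicin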
CYP2C9 activ = human CYP2C9 activators, primary screen, biochemical, luminescence. 1.4% of 96,000 active. recombinant CYP2C9, luciferin-H conversion; stronger effect = higher value; factor 1 = untreated enzyme, 0 = blocked. Cytochrome P450 2C9 (Homo sapiens), P11712. activation factor at 5 µM. AID 1024, 2008;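 active = activation factor of 2 or more for CYP2C9 at a 5 µM dose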;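 note: 0 = sulfaphenazole-blocked wells and 1 = vehicle-only wells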
CYP2C19 inh = blockers of cytochrome P450 2C19 activity – biochemical, luminescence, ADME assay, primary screen. P33261. CYP2C19 Supersomes, luciferin-H EGE luminescence, 30 min. inhibition, % at 5 µM. 21% of 96,000 active;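 active = CYP2C19 inhibition above a set limit at 5 µM in the primary screen, cut at about 50% in these data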;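 note: plate controls were negative control wells for no effect and 2.5 mM tranylcypromine positive control for full effect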
MRP-1 activ = H69AR viability gain despite doxorubicin, primary screen, MRP-1 activator project, H69AR cells, CellTiter-Glo; viability rescue; viability increase, % at 10 µM; 0.61% of 140,000 active; AID 799, 2007;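 active = viability gain under doxorubicin at or above a set limit, the compound median plus 3 SD, cut at about 4.7% in these data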;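 note: MRP-1 overexpressing cells given doxorubicin 25 µM after compound pretreatment; 18-22 h compound pretreatment then 72 h with doxorubicin before readout; 0% = doxorubicin-only wells and 100% = vehicle-treated cells without doxorubicin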
Numbers without * were called inactive.

Screening N#CC(C(=O)CCN1C(=O)C2CC=CCC2C1=O)c1nc2ccccc2[nH]1 (stereo not given) returned CYP2C19 act 0.8, CYP2C9 inh 25, MRP reversal 32, CYP2C9 activ 0.8, CYP2C19 inh 19 and MRP-1 activ -1.
CCCCCn1cnc2sc(-c3ccccc3)cc2c1=O was read as CYP2C19 act 0.6, CYP2C9 inh 58*, MRP reversal 4, CYP2C9 activ 0.4, CYP2C19 inh 44 and MRP-1 activ 1.
`O=S(=O)(NC1CC1)c1ccc(S(=O)(=O)N2CCCc3ccccc32)cc1` gave CYP2C19 act 0.1, CYP2C9 inh 78*, MRP reversal 1, CYP2C9 activ 0.2, CYP2C19 inh 90* and MRP-1 activ -1.
For Cc1ccc(NC(=O)CCC(=O)NNC(=O)Cc2ccccc2)cc1C the results were CYP2C19 act 0.7, CYP2C9 inh -10, CYP2C9 activ 1.1, CYP2C19 inh 25 and MRP-1 activ -2.
`COc1ccc(C(O)P(=O)(OCC(C)C)OCC(C)C)c(OC)c1` (stereo not given) gave MRP-1 activ -3.
For Cc1cc(N(C)C)c(C#N)c(N2CCOCC2)n1 the results were CYP2C19 act 1, CYP2C9 inh -17, MRP reversal 9, CYP2C9 activ 1.2, CYP2C19 inh -4 and MRP-1 activ -1.
`Cc1cccc(C)c1NC(=O)C(NS(=O)(=O)c1cccs1)c1ccccc1` (stereo not given) gave MRP-1 activ -1.
Screening Cc1ccc(-c2cc(-c3ccccc3[N+](=O)[O-])[nH]n2)c(O)c1 returned CYP2C19 act 0.5, CYP2C9 inh 78*, CYP2C9 activ 0.2, CYP2C19 inh 47 and MRP-1 activ -2.
Screening CCOC(=O)c1cn[nH]c1N returned CYP2C19 act 0.9, CYP2C9 inh 3, MRP reversal -5, CYP2C9 activ 1, CYP2C19 inh 10 and MRP-1 activ -2.
Screening COc1ccc(N2C(=O)NC3CC2(C)Oc2ccc(Br)cc23)cc1OC (stereo not given) returned CYP2C19 act 0.5, CYP2C9 inh 74*, MRP reversal -22, CYP2C9 activ 0.3, CYP2C19 inh 50 and MRP-1 activ -2.
Cc1ccc(OCCNS(=O)(=O)c2cccs2)cc1 was read as CYP2C19 act 0, CYP2C9 inh 85*, MRP reversal -4, CYP2C9 activ 0.2, CYP2C19 inh 100* and MRP-1 activ 0.
Screening CCOC(=O)N1CCC(NC(=O)c2cc(C(=O)Nc3ccc(OC)c(OC)c3)ccc2CO)CC1 returned CYP2C19 act 0.8, CYP2C9 inh 64*, MRP reversal -8, CYP2C9 activ 0.4, CYP2C19 inh 20 and MRP-1 activ -3.
For CCCC1=[N+](CC(=O)c2ccc(C)cc2)CCn2cccc21 the results were MRP-1 activ -1.
For O=C(Cc1cccs1)NCCn1ccc2ccccc21 the results were CYP2C19 act 0.3, CYP2C9 inh 18, MRP reversal 13, CYP2C9 activ 0.8, CYP2C19 inh 73* and MRP-1 activ -3.
Screening CCOc1ccccc1NC(=O)Cn1nnc(-c2ccc(OCC)c(OCC)c2)n1 returned CYP2C19 act 0.1, CYP2C9 inh 85*, MRP reversal -4, CYP2C9 activ 0.2, CYP2C19 inh 89* and MRP-1 activ -2.
Screening COCCCNC(=O)CCN1C(=O)COc2ccccc21 returned CYP2C19 act 1, CYP2C9 inh -12, MRP reversal 5, CYP2C9 activ 1.1, CYP2C19 inh 0 and MRP-1 activ -1.
`O=C(NCc1ccc2c(c1)OCO2)C1CC(c2ccccc2O)=NO1` (stereo not given) gave CYP2C19 act 0.7, CYP2C9 inh -44, MRP reversal 9, CYP2C9 activ 1.4, CYP2C19 inh 28 and MRP-1 activ 0.
COc1ccc2[nH]c(-c3ccc(C)cc3)cc(=O)c2c1 was read as MRP-1 activ -2.
Screening CC(/C=C1\SC(=O)N(CCCC(=O)O)C1=O)=C\c1ccccc1 returned MRP-1 activ -3.
`CC(=O)Nc1ccc(NC(=O)Oc2ccccc2)cc1` gave CYP2C19 act 0.9, CYP2C9 inh 10, MRP reversal -21, CYP2C9 activ 0.9, CYP2C19 inh 10 and MRP-1 activ -1.
c1ccc(CN(Cc2ccco2)C(c2ccncc2)c2nnnn2C2CCCC2)cc1 (stereo not given) was read as CYP2C19 act 0, CYP2C9 inh 98*, MRP reversal -24, CYP2C9 activ 0, CYP2C19 inh 98* and MRP-1 activ -4.
For COc1ccccc1NC(=O)C(=O)Nc1ccccn1 the results were CYP2C19 act 0.8, CYP2C9 inh -133, CYP2C9 activ 2.3*, CYP2C19 inh 18 and MRP-1 activ -3.
Cc1cc(C(F)F)n2ncc(C(=O)NCc3ccccc3)c2n1 was read as CYP2C19 act 0.4, CYP2C9 inh -10, MRP reversal 6, CYP2C9 activ 1.1, CYP2C19 inh 60* and MRP-1 activ -2.
CCc1ccc(-c2cc(C(F)(F)F)n3nc(C(=O)Nc4cnn(Cc5ccc(C)cc5)c4)cc3n2)s1 was read as CYP2C19 act 0.9, CYP2C9 inh 33, CYP2C9 activ 0.7, CYP2C19 inh 12 and MRP-1 activ -3.
`Cc1cc(S(=O)(=O)Nc2ccc3ccccc3c2)c(C)s1` gave CYP2C19 act 0.1, CYP2C9 inh 64*, MRP reversal -29, CYP2C9 activ 0.4, CYP2C19 inh 93* and MRP-1 activ -6.
`CCOc1ccc(-n2c(SCC(=O)Nc3cc(C)on3)nnc2-c2c[nH]c3ccccc23)cc1` gave CYP2C19 act 0.9, CYP2C9 inh 40, MRP reversal -5, CYP2C9 activ 0.6, CYP2C19 inh 14 and MRP-1 activ -3.
Screening CCCCCCCCCCCCCCCC(=O)OC[C@H](COP(=O)([O-])OCC[N+](C)(C)C)OC(=O)CCCCCCCCCCCCCCC returned MRP reversal -1 and MRP-1 activ 0.
For Cc1noc(C)c1CSCC(=O)OCC(=O)NC1CCCCC1 the results were CYP2C19 act 0.8, CYP2C9 inh 12, MRP reversal -2, CYP2C9 activ 0.9, CYP2C19 inh 20 and MRP-1 activ 0.
`Cc1ccc(C(c2nnnn2CC2CCCO2)N2CCN(c3cccc(C)c3C)CC2)cc1` (stereo not given) gave CYP2C19 act 0.6, CYP2C9 inh 70*, MRP reversal -13, CYP2C9 activ 0.3, CYP2C19 inh 40 and MRP-1 activ -2.

Compound activity: PubChem BioAssay, several laboratories
